# Tests used:
# Test in all cases: DAPPL (digital affinity profiling via proximity ligation, sequencing); 10 mM Tris-HCl pH 7.5, 50 mM NaCl, 1 mM DTT, 4% glycerol, room temperature, 30 min; GST-TFs on glutathione beads, 16-mer random dsDNA library, 0.1% formaldehyde crosslink after washing; high values mean tight binding
# FEV = molecular target: T1, FEV (Homo sapiens, UniProt Q99581 1-238); details: protein: recombinant; tags: N-terminal GST; dsDNA, one strand shown
# T1 sequence: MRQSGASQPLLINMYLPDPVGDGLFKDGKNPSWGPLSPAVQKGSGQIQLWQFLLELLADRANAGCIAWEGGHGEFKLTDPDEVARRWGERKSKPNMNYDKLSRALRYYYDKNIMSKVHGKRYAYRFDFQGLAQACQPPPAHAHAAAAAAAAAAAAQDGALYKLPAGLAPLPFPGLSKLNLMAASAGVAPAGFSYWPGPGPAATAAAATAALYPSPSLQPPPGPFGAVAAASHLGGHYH
# How it was run: (§1)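 Sequencing on an Illumina NextSeq500 followed washing, crosslinking with 0.1% formaldehyde, proximity ligation (BsaI/T4 ligase, 1 h, 37 °C) and PCR amplification of pools that had been incubated for 30 min at room temperature with 200 nmole of a random double-stranded 16-mer DNA library in Tris/NaCl/DTT/glycerol buffer. Each pool held DNA-barcoded human transcription factors, expressed in yeast as GST fusions and captured on glutathione beads, plus a tag-only sample. Binding signal is a hexamer's read frequency for a factor divided by its frequency in the tag-only sample.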
# ETV5 = ETV5 (Homo sapiens, UniProt P41161 1-510); details: protein: recombinant; tags: N-terminal GST; dsDNA, one strand shown
# How it was run: as §1
# HSF1 = HSF1 (Homo sapiens, UniProt Q00613 1-529); details: protein: recombinant; tags: N-terminal GST; chain copies: 3; dsDNA, one strand shown
# How it was run: as §1
# SPIC = molecular target: T2, SPIC (Homo sapiens, UniProt Q8N5J4 1-248); details: protein: recombinant; tags: N-terminal GST; dsDNA, one strand shown
# T2 sequence: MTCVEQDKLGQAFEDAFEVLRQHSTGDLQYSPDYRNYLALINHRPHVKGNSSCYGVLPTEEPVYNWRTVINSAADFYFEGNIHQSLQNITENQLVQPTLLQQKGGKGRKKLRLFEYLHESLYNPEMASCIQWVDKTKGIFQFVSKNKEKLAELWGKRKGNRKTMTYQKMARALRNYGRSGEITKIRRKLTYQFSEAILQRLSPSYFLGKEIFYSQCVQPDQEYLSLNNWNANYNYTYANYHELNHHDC
# How it was run: as §1
# ELF4 = ELF4 (Homo sapiens, UniProt Q99607 1-663); details: protein: recombinant; tags: N-terminal GST; dsDNA, one strand shown
# How it was run: as §1
# ELK4 = molecular target: T3, ELK4 (Homo sapiens, UniProt P28324-2 1-405); details: protein: recombinant; tags: N-terminal GST; dsDNA, one strand shown
# T3 sequence: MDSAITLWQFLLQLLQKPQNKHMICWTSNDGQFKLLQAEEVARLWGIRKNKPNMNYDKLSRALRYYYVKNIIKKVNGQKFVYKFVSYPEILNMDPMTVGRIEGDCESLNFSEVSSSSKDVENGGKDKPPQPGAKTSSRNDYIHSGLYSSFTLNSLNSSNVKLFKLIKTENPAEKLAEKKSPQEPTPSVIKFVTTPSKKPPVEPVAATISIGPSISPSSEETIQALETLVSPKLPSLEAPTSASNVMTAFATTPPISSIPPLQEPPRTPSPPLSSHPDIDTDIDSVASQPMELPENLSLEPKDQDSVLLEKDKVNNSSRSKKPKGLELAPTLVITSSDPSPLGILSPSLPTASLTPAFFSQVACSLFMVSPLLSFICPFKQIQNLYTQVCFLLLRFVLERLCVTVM
# How it was run: as §1
# ETV2 = molecular target: T4, ETV2 (Homo sapiens, UniProt O00321 1-342); details: protein: recombinant; tags: N-terminal GST; dsDNA, one strand shown
# T4 sequence: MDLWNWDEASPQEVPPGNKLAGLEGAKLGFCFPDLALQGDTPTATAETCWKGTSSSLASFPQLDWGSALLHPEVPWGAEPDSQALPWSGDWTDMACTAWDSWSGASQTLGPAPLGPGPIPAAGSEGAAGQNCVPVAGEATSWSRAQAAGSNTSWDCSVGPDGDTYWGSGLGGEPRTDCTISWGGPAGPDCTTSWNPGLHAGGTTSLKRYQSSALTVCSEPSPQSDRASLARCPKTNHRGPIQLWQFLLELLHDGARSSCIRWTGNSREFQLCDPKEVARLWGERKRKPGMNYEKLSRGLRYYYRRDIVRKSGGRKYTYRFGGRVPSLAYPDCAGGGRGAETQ
# How it was run: as §1
# ELF3 = molecular target: T5, ELF3 (Homo sapiens, UniProt P78545 1-371); details: protein: recombinant; tags: N-terminal GST; dsDNA, one strand shown
# T5 sequence: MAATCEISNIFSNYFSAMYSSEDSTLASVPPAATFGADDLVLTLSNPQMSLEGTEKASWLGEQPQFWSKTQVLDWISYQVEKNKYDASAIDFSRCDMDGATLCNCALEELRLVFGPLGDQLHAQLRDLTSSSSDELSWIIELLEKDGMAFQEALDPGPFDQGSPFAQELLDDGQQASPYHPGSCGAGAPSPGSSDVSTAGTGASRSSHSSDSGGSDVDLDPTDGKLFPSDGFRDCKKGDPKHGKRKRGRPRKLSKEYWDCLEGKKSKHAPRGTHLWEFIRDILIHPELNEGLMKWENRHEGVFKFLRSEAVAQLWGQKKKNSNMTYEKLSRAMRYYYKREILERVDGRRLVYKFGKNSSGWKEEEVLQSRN
# How it was run: as §1
# CRX = CRX (Homo sapiens, UniProt O43186 1-299); details: protein: recombinant; tags: N-terminal GST; dsDNA, one strand shown
# How it was run: as §1
# ETV1 = ETV1 (Homo sapiens, UniProt P50549 1-477); details: protein: recombinant; tags: N-terminal GST; dsDNA, one strand shown
# How it was run: as §1
# ERF = molecular target: T6, ERF (Homo sapiens, UniProt P50548 1-548); details: protein: recombinant; tags: N-terminal GST; dsDNA, one strand shown
# T6 sequence: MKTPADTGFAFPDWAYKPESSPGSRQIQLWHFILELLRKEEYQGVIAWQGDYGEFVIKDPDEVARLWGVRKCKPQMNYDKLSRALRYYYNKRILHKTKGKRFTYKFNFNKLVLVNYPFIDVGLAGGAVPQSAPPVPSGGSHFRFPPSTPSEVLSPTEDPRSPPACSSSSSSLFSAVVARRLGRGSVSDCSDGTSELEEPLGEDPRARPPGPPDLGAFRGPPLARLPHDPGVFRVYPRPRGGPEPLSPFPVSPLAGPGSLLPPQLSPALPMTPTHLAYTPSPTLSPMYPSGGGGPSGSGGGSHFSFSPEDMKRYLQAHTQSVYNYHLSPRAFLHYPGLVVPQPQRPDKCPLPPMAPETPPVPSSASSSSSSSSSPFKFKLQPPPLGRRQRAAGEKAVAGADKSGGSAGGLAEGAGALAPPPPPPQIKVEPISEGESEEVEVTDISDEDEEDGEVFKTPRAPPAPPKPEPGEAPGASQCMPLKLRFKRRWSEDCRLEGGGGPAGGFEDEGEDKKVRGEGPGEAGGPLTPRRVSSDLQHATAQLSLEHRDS
# How it was run: as §1
# ETV3L = molecular target: T7, ETV3L (Homo sapiens, UniProt Q6ZN32 1-361); details: protein: recombinant; tags: N-terminal GST; dsDNA, one strand shown
# T7 sequence: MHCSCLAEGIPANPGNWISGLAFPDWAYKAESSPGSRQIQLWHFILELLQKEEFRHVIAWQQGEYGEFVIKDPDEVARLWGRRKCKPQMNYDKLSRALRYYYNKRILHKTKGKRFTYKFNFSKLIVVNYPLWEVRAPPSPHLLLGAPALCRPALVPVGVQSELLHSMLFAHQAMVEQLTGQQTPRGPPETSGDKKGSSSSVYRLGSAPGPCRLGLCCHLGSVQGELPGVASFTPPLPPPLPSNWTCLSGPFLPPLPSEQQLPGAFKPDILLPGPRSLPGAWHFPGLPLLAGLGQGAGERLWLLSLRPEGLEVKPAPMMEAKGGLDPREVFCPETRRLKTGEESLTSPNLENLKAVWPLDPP
# How it was run: as §1
# ETS2 = molecular target: T8, ETS2 (Homo sapiens, UniProt P15036 1-469); details: protein: recombinant; tags: N-terminal GST; dsDNA, one strand shown
# T8 sequence: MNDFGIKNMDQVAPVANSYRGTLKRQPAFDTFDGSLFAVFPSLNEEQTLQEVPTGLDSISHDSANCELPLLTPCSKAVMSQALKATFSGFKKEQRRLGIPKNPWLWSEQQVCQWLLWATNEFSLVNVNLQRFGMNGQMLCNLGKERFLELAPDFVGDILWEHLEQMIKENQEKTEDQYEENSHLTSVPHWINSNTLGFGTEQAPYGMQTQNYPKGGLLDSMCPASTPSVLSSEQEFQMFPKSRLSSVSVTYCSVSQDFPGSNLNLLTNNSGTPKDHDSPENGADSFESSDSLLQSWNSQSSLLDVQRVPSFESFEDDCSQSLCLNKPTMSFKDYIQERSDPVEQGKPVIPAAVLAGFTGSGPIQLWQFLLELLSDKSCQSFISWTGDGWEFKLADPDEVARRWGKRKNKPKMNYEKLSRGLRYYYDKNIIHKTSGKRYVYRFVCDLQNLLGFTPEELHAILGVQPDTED
# How it was run: as §1
# SPDEF = molecular target: T9, SPDEF (Homo sapiens, UniProt O95238 1-335); details: protein: recombinant; tags: N-terminal GST; dsDNA, one strand shown
# T9 sequence: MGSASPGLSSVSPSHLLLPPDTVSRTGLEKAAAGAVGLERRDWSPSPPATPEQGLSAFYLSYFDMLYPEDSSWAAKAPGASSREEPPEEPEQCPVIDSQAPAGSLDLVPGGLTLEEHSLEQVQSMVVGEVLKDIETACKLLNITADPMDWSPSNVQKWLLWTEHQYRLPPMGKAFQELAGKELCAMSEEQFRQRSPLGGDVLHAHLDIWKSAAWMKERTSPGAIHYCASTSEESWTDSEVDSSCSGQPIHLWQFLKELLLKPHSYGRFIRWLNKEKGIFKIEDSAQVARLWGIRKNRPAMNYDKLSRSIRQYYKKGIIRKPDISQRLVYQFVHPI
# How it was run: as §1
# ETV7 = molecular target: T10, ETV7 (Homo sapiens, UniProt Q9Y603 1-341); details: protein: recombinant; tags: N-terminal GST; dsDNA, one strand shown
# T10 sequence: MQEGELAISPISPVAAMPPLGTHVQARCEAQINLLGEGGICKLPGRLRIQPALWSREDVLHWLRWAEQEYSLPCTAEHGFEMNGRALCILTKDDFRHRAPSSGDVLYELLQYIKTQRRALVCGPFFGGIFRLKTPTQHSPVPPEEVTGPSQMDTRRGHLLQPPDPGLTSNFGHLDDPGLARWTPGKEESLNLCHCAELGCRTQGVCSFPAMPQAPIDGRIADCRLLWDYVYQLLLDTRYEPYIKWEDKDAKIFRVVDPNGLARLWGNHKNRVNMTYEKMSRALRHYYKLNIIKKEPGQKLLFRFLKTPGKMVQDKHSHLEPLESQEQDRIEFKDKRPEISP
# How it was run: as §1
# ELF5 = molecular target: T11, ELF5 (Homo sapiens, UniProt Q9UKW6-2 1-255); details: protein: recombinant; tags: N-terminal GST; dsDNA, one strand shown
# T11 sequence: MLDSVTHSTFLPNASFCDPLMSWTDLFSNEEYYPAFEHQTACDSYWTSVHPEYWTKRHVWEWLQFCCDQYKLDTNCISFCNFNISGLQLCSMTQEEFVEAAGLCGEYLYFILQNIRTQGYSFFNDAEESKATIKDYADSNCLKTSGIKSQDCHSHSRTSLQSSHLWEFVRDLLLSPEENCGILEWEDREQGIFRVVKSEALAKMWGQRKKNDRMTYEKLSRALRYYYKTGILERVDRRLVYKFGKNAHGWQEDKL
# How it was run: as §1
# ETV3 = molecular target: T12, ETV3 (Homo sapiens, UniProt P41162-2 1-143); details: protein: recombinant; tags: N-terminal GST; dsDNA, one strand shown
# T12 sequence: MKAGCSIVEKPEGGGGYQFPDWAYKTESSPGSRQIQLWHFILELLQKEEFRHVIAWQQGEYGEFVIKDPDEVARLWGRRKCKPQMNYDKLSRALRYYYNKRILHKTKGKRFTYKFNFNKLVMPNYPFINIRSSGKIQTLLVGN
# How it was run: as §1
# ETV6 = ETV6 (Homo sapiens, UniProt P41212 1-452); details: protein: recombinant; tags: N-terminal GST; dsDNA, one strand shown
# How it was run: as §1
# ETV5, sequence (P41161 whole entry): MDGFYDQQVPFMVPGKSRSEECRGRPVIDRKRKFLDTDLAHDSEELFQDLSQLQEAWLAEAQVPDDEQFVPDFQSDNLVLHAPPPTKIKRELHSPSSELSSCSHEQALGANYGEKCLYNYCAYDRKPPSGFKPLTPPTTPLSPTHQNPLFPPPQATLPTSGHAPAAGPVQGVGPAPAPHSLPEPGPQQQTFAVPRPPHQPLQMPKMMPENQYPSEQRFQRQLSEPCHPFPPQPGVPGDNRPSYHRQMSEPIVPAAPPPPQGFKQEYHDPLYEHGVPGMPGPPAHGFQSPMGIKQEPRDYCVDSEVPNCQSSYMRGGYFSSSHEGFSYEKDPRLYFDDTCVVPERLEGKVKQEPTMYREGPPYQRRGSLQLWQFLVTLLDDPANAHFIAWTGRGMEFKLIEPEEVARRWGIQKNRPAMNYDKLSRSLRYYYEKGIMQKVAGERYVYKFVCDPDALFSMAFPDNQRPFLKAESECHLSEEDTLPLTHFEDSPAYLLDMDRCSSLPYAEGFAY
# CRX, sequence (O43186 whole entry): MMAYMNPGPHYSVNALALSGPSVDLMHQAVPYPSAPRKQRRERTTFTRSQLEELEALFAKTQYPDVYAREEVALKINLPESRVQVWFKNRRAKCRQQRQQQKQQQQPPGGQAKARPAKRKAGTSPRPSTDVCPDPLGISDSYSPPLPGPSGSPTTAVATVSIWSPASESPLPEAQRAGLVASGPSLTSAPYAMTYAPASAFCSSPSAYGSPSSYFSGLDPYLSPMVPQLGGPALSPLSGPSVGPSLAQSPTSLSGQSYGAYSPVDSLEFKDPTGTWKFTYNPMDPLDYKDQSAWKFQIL
# HSF1, sequence (Q00613 whole entry): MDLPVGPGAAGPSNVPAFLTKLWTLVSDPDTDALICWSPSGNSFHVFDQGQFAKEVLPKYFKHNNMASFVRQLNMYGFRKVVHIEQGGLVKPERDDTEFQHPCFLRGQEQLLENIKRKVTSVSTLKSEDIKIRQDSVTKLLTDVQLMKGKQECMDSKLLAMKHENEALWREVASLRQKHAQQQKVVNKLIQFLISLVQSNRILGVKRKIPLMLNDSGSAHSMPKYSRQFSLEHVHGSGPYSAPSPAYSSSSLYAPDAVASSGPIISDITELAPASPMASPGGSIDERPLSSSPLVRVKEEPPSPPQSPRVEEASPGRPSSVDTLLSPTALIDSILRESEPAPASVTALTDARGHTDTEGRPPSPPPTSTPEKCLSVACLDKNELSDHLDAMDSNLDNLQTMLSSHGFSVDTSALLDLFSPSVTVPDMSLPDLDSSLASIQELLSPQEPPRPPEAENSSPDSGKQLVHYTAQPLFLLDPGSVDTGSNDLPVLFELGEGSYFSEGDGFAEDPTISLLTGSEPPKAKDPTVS
# ETV6, sequence (P41212 whole entry): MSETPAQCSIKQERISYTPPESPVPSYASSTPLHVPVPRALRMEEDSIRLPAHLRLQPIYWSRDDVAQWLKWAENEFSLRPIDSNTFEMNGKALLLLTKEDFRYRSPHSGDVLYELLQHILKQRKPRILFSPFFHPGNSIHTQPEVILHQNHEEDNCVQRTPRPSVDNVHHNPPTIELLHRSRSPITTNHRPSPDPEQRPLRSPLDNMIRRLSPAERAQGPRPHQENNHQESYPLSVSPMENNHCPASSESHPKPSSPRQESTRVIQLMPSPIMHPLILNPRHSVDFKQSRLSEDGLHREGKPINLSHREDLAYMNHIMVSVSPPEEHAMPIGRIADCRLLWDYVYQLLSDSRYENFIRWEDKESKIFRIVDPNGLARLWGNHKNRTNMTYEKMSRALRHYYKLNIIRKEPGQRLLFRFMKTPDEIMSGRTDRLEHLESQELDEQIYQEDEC
# ETV1, sequence (P50549 whole entry): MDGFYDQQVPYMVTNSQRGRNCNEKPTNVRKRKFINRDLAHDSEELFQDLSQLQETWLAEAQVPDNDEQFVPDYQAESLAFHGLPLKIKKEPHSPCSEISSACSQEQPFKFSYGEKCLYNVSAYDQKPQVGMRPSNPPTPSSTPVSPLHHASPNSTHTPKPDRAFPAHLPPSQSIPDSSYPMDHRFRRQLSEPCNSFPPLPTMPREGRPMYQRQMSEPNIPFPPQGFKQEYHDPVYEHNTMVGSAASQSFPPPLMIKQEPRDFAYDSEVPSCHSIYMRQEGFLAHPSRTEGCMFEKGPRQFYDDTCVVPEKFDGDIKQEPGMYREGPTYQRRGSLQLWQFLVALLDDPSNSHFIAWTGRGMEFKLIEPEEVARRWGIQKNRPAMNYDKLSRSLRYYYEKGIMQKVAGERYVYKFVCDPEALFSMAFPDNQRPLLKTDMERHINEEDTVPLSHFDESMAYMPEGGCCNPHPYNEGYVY
# ELF4, sequence (Q99607 whole entry): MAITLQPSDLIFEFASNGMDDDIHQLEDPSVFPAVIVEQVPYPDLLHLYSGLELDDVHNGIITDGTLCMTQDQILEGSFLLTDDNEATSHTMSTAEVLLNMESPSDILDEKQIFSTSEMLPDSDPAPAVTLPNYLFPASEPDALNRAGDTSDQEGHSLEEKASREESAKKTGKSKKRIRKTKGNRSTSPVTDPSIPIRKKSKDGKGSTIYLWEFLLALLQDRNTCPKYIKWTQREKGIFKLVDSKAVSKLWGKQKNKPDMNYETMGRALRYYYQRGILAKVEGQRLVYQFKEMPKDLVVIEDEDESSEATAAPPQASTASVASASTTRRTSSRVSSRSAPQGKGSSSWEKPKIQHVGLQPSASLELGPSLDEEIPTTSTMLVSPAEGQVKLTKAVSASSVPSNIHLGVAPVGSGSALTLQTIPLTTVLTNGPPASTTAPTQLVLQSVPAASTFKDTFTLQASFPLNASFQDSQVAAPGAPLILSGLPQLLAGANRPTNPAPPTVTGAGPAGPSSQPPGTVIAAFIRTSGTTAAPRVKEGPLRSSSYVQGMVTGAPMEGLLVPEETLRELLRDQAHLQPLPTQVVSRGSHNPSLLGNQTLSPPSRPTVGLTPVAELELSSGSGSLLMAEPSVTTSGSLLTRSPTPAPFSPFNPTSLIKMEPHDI
sequence,measurement,setting,value
ATGGGT,binding signal,FEV,"1.28 fold enrichment (6-mer frequency, TF over GST control)"
same,binding signal,ETV5,"1.5 fold enrichment (6-mer frequency, TF over GST control)"
same,binding signal,HSF1,"1.08 fold enrichment (6-mer frequency, TF over GST control)"
same,binding signal,SPIC,"1.36 fold enrichment (6-mer frequency, TF over GST control)"
same,binding signal,ELF4,"1.35 fold enrichment (6-mer frequency, TF over GST control)"
same,binding signal,ELK4,"1.33 fold enrichment (6-mer frequency, TF over GST control)"
same,binding signal,ETV2,"1.36 fold enrichment (6-mer frequency, TF over GST control)"
same,binding signal,ELF3,"1.31 fold enrichment (6-mer frequency, TF over GST control)"
same,binding signal,CRX,"1.11 fold enrichment (6-mer frequency, TF over GST control)"
same,binding signal,ETV1,"1.21 fold enrichment (6-mer frequency, TF over GST control)"
same,binding signal,ERF,"1.36 fold enrichment (6-mer frequency, TF over GST control)"
same,binding signal,ETV3L,"1.27 fold enrichment (6-mer frequency, TF over GST control)"
same,binding signal,ETS2,"1.37 fold enrichment (6-mer frequency, TF over GST control)"
same,binding signal,SPDEF,"1.42 fold enrichment (6-mer frequency, TF over GST control)"
same,binding signal,ETV7,"1.41 fold enrichment (6-mer frequency, TF over GST control)"
same,binding signal,ELF5,"1.34 fold enrichment (6-mer frequency, TF over GST control)"
same,binding signal,ETV3,"1.3 fold enrichment (6-mer frequency, TF over GST control)"
same,binding signal,ETV6,"1.33 fold enrichment (6-mer frequency, TF over GST control)"

# From publication PMC7862700, “An all-to-all approach to the identification of sequence-specific readers for epigenetic DNA modifications on cytosine”
